Experimental findings from the supplement of paper PMC9477273 are described below.

In this test the test system is DRIVER-selected RNA biosensor (aptazyme) pool. Nature of the test: maximum fold change of ribozyme cleavage across biosensor pool versus no-compound control; higher = stronger biosensor response (ligand inhibits cleavage). To be noted: 10 µM. As for the experimental part:
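CleaveSeq: a pool of resynthesized hammerhead-ribozyme RNA biosensors (sTRSV scaffold with randomized loops, 1,730 sequences) was T7-transcribed at 37 °C for 15-30 min with a single compound at 10 µM. Cleaved and uncleaved products were counted by NGS, and fold change of cleavage was computed against the DMSO-only condition. The value is the maximum fold change of cleavage over all biosensors in the pool. About 255 compounds were tested individually.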
As to `COc1ccc(/C=C2N=C(c3ccc(Cl)c(Cl)c3)OC2=O)cc1`, the maximum fold change is 2.84. As for `COc1ccc(C(=O)Cn2c3ccccc3n3nc(-c4ccccc4)nc23)cc1OC`, the maximum fold change came to 4.22. Consider `CCOC(=O)c1c(C)c(C(=O)N(CC)C2CCCCC2)c(C)n1C`, for which the maximum fold change was found to be 2.31.

Compound `Cc1ccc(CNC(=O)c2cc3c(=O)oc4ccccc4c3s2)o1` returned a maximum fold change of 3.09. The same measure for `Cc1ccc(-c2noc(CCC(=O)NCc3ccc(F)cc3Cl)n2)cc1`: 3.35; for `C=Cc1ccc(Cn2c(C(=O)O)c(CNCC3CCCO3)c3ccc(C)cc32)cc1` (stereo not given): 2.75; for `O=C(Cn1ncn2nc(-c3cccs3)cc2c1=O)N1CCN(c2ccccn2)CC1`: 3.03. For `CCOc1ccccc1-n1cc2c(c1-c1cccc(C)c1)c(=O)n(C)c(=O)n2C`, the maximum fold change was 1.83. Compound `N#C/C(=Cc1c(Oc2ccc(cc2)C)nc2n(c1=O)cccc2)/C(=O)OC` had a maximum fold change of 5.19. The same measure for `CC(C)CCNC(=O)Cn1c2c(c(-c3ccccc3Cl)cc1=O)CCC2`: 2.06; for `CCOC(=O)N1CCN(C(=O)C2=C(C)C(=O)OC23CCCCC3)CC1`: 4.06. `Cn1c(=O)[nH]c(=O)c2c1nc(NCCCn1ccnc1)n2CCCc1ccccc1` came in with a maximum fold change of 1.96. Take `CCOc1ccc(CCNC(=O)Cn2ccc3cc(S(=O)(=O)N4CCCC4)ccc32)cc1`: the maximum fold change came to 3.07. Under `N=C1NC(=O)/C(=C/c2cc(Br)ccc2OCc2ccccc2)S1` stands 4.89; under `CN(Cc1ccccc1)C(=O)CCc1nc(CN2CCN(C(=O)c3noc4c3CCCC4)CC2)no1`, 4.1; under `COc1ccccc1OCC(O)Cn1c[n+](C)c2cc(C)c(C)cc21` (stereo not given), 3.47. In the case of `N#C/C(=Cc1c(Oc2ccc(cc2)Br)nc2n(c1=O)cccc2)/C(=O)N1CCOCC1`, the maximum fold change was 4.23. `CC(=O)c1c(C)[nH]c2ccccc2c1=O` registered a maximum fold change of 2.03. In the case of `CS(=O)(=O)c1ccc2nc(NC(=O)c3cc4ccccc4o3)sc2c1`, the maximum fold change worked out at 7.28. Under `COc1ccc(C=C2C(=O)c3ccccc3C2=O)c(C)c1` stands 2.53. In turn, `COc1ccc(Br)cc1CNCc1sc(C(=O)O)cc1C` had a maximum fold change of 3.28.

With `CC1=C(c2ccc(C)cc2)S(=O)(=O)N=C1NCCCN1CCc2ccccc2C1`, the maximum fold change was determined as 3.69. The compound `COc1ccc(C2=NN(CCC(=O)N3CCCCC3)C(=O)CC2)cc1` gave a maximum fold change of 4.11. Regarding `Cc1ccc(-c2nc(CS(=O)(=O)CC(=O)NCCCN(C)Cc3ccccc3)c(C)o2)cc1`, the maximum fold change is 3.58. The compound `COCCNC(=O)C1c2ccccc2C(=O)N(CCOC)C1c1c[nH]c2ccccc12` (stereo not given) had a maximum fold change of 2.7. `C=Cc1ccc(Cn2c(C)c(CNCc3ccc(CC)cc3)c(C(=O)O)c2C)cc1` showed a maximum fold change of 3.37. The same measure for `CCN1CCCC1CNC(=O)CS(=O)(=O)Cc1nc(-c2ccc(C)cc2)oc1C` (stereo not given): 2.2; for `COC(=O)/C(C#N)=C/c1c(Oc2ccccc2Cl)nc2ccccn2c1=O`: 3.58; for `O=C(Cn1ncc2c1-c1ccccc1OC2)N1CCC(Cc2ccccc2)CC1`: 3.52. In turn, `COc1ccc(OC)c(C2C3=C(CC(C)(C)CC3=O)OC3=C2C(=O)CC(C)(C)C3)c1` displayed a maximum fold change of 2.36. `N/C(=N\OC(=O)N1CCOCC1)c1ccccn1`: the maximum fold change was found to be 2.1. Turning to `Cc1ccc(C(=O)N(Cc2ccccc2F)C2CCS(=O)(=O)C2)cc1` (stereo not given), the maximum fold change came to 2.6. Turning to `c1cc(-c2nc3cc(Oc4ccc5[nH]c(-c6ccncc6)nc5c4)ccc3[nH]2)ccn1`, the maximum fold change stood at 14.3. Take `Cc1ccc(OCC(=O)N(Cc2ccccc2F)C2CCS(=O)(=O)C2)cc1C` (stereo not given): the maximum fold change came to 2.91.

As for `Cn1c(-c2ccc3c(c2)OCO3)cnc1NCc1cc(Br)ccc1F`, the maximum fold change came out at 3.3.

In turn, `C=CCNC(=O)/C(C#N)=C/c1c(Oc2ccccc2)nc2ccccn2c1=O` returned a maximum fold change of 9.03. Compound `CN(C)CCNC(=O)CCn1c(=O)c2cccn2c2cccnc21` came in with a maximum fold change of 3.34. Compound `O=c1c2cccnc2n(Cc2ccc(Cl)cc2)c(=O)n1CCc1ccccc1` showed a maximum fold change of 2.13. The same measure for `CC(C)COc1ccc(-c2nn(-c3ccccc3)cc2CO)cc1`: 3.19; for `COc1cc(CNCc2c(C(=O)O)c(C)n(Cc3ccc(F)cc3)c2C)cc(OC)c1OC`: 3.4.
